Screening results from PubChem BioAssay.
HCMV antiviral = qHTS Assay for inhibitors of the human cytomegalovirus (HCMV); HFF cells, HCMV-luciferase reporter, 72 h; active compounds read low; hit rate 4.5% among 410,000; activity change, negative = inhibition, % at 57.5 µM; AID 1259415, 2018; in the data active means activity change below about -60%; inconclusive means no clear call, values can overlap the other calls; inactive means above about -39%
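Steps: HFFs plated, 16 h 37C; compounds added; HCMV-luciferase added to MOI 1 PFU/cell; 72 h 37C; OneGlo reagent, 5 min room temperature; luminescence read, normalized to controls.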
FBPA Giardia inh = qHTS Assay for Inhibitors of Fructose-1,6-bisphosphate Aldolase from Giardia Lamblia. Potency, µM (titrated, usually from 59.6 µM), actives largely listed as inhibitors. AID 2451, 2010. purified Giardia FBPA. A8B2U2. hit rate 0.71% among 290,000; further: nearly all actives have a fitted effect of over 55% in size
Target sequence (A8B2U2 whole entry, looked up): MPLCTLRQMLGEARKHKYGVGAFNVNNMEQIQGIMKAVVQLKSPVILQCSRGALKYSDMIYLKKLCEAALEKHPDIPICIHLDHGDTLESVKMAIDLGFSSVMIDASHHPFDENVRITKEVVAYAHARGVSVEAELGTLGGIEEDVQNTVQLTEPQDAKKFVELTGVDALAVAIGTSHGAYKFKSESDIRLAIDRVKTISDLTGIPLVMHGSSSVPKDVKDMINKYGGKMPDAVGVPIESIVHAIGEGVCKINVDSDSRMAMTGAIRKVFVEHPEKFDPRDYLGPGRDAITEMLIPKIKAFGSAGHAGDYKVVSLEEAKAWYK
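40 nM FBPA preincubated 10 min at RT with compound (up to 57.5 uM final), then substrate plus GAPDH/TPI/NAD/arsenate coupling and diaphorase/resazurin added. Fluorescence read after 20 min at RT, 525/598 nm.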
Pf growth 48h = Primary qHTS for delayed death inhibitors of the malarial parasite plastid, 48 hour incubation. P. falciparum luciferase growth in erythrocytes, 48 h. Potency, µM (highest dose often 28.7 µM), usual class: inhibitors. hit rate 5.9% among 310,000. AID 504832, 2011
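Luminescence readout; reporter = integrated firefly luciferase in P. falciparum. RBC culture at 2% hematocrit, 0.1% parasitemia final, 37 C/5% CO2; decreased signal taken as growth inhibition.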
Sm TGR block = qHTS Assay for the Inhibitors of Schistosoma Mansoni Peroxiredoxins | Schistosoma mansoni thioredoxin glutathione reductase (TGR), Q962Y6 | purified TGR, DTNB reduction, TNB absorbance 405 nm | Potency, µM (top dose mostly 114 µM), most hits filed as inhibitors | hit rate 3% among 360,000; further: nearly all actives have a fitted effect of over 60% in size
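TGR 20 nM + NADPH 100 uM (dispensed conc.), cpd preinc 15 min RT; start with NADPH (500 uM addition) then DTNB (15 mM addition). Kinetic TNB absorbance, 405 nm filter. Four-parameter Hill fit across titration.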
Pf growth 96h = Primary qHTS for delayed death inhibitors of the malarial parasite plastid, 96 hour incubation; P. falciparum luciferase reporter growth, 96 h; Potency, µM (doses to about 28.7 µM), usual class: inhibitors; hit rate 6.9% among 320,000; AID 504834, 2011
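Erythrocytes infected with luciferase-expressing P. falciparum were dispensed at 2% hematocrit and 0.05% parasitemia (final), then incubated with compounds 96 hours at 37 C in 5% CO2. Luminescence after detection reagent addition reported growth.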
Each line names hits and unclear results; the compound was inactive in the other large screens. Only some compounds are listed: those with a hit (about 14% of all), similar ones and a draw of the others. Unless noted, the call rests on the fitted dose curve; in most records, active means well fitted curve in the direction sought with a large enough effect; inconclusive means small, poorly fitted or top-dose-only effect, or another doubt; inactive means no such curve, though single readings can be large; an effect the other way counts as inactive or inconclusive.

COc1ccccc1CN1CCCC2(CCN(C(=O)c3cccn3C)CC2)C1	none (no result: HCMV antiviral, Pf growth 48h, Sm TGR block, Pf growth 96h)
COc1ccc2c(c1)CCc1c-2nc2ccccc2c1N1CCOCC1	FBPA Giardia inh inconclusive, Pf growth 48h inconclusive, Sm TGR block 39.8µM, Pf growth 96h inconclusive
Cc1ccc(O)c(-c2cc(C(F)(F)C(F)F)[nH]n2)c1	Pf growth 48h 9.3µM, Pf growth 96h 9.3µM
CNC(=O)c1cc2ccccc2o1	none
COc1ccc(CC(=O)N2CC(C)CC(C)C2)cc1 (centres undefined)	HCMV antiviral inconclusive (no result: Pf growth 48h)
O=C(NCc1ccco1)C1CCN(S(=O)(=O)N2CCOCC2)CC1	Sm TGR block 50µM, Pf growth 96h inconclusive
O=C(Cc1ccccc1)N/N=C/c1cc(Br)cc(Br)c1O	Pf growth 48h inconclusive, Sm TGR block inconclusive
CN1C(=S)N(c2cccnc2)C(=O)/C1=C\c1ccc(N(C)C)cc1	HCMV antiviral -64, Pf growth 96h inconclusive
COc1cccc(-c2cc(C(=O)NC3CCCCC3)no2)c1	none
Cc1cccc(OCC(=O)Nc2ccccc2N2CCCC2)c1C	Pf growth 48h inconclusive, Pf growth 96h inconclusive (no result: FBPA Giardia inh)
CC(=O)O[C@H]1CC[C@@]2(C)C(=CC[C@H]3[C@@H]4CC[C@H](C(C)=O)[C@@]4(C)CC[C@@H]32)C1	none (no result: FBPA Giardia inh, Pf growth 48h, Sm TGR block, Pf growth 96h)
CN(C(=O)Nc1ccccc1)C1CCS(=O)(=O)C1 (centres undefined)	Pf growth 96h 2.3µM
O=C(CCC(=O)Nc1ccccc1Cl)NNC(=S)Nc1ccccc1C(F)(F)F	Pf growth 96h 2.1µM (no result: FBPA Giardia inh)
COc1ccc2ccccc2c1-c1sc(Nc2ccccc2)n[n+]1-c1ccc(F)cc1	HCMV antiviral inconclusive, Pf growth 48h inconclusive, Pf growth 96h inconclusive
Cn1c(=O)n(CCc2ccccc2)c(=O)c2c1nc1n2CCN1c1ccc(Cl)cc1	none (no result: FBPA Giardia inh, Pf growth 48h, Pf growth 96h)
O=C(CCNc1cccc(F)c1)c1cccc([N+](=O)[O-])c1	Sm TGR block 0.28µM
N#Cc1c(-c2cccnc2)cc(-c2ccccc2)nc1N	none
O=C1[C@@H]2C(c3cccnc3)=NO[C@@H]2C(=O)N1c1ccc(Br)cc1	Sm TGR block 3.5µM
O=[N+]([O-])/C=C/c1c(OCc2ccccc2)ccc2ccccc12	Sm TGR block inconclusive, Pf growth 96h inconclusive (no result: HCMV antiviral, Pf growth 48h)
Cc1ccc(C(=O)Nc2nnc(S(=O)(=O)N3CCc4ccccc43)s2)cc1	none (no result: FBPA Giardia inh, Pf growth 48h, Pf growth 96h)
C=C(C)[C@H]1Cc2c(ccc3c2O[C@@H]2COc4cc(OC)c(OC)cc4[C@@H]2C3=O)O1	Pf growth 48h inconclusive, Pf growth 96h 6.7µM (no result: HCMV antiviral, Sm TGR block)
COc1cccc(NC(=S)N2CCN(S(=O)(=O)c3ccc(F)cc3)CC2)c1	HCMV antiviral -63, Pf growth 48h 1.9µM, Pf growth 96h inconclusive (no result: FBPA Giardia inh)
COc1ccc(CN2CC(C(=O)N3CC(C)CC(C)C3)CC2=O)cc1 (centres undefined)	Pf growth 96h 3.7µM
O=C(CN1C(=O)NC2(CCCC2)C1=O)NCCc1ccccc1	none (no result: FBPA Giardia inh, Pf growth 48h, Sm TGR block, Pf growth 96h)
COc1ccc(OC)c(/C=N/NC(=O)CCc2ccc(O)c(O)c2)c1	Sm TGR block 20µM, Pf growth 96h inconclusive
CC1(C)CC(=O)C=C(c2ccc(COC(=O)c3ccc(-c4ccccc4)cc3)cc2)C1=O	none (no result: FBPA Giardia inh, Pf growth 48h, Sm TGR block, Pf growth 96h)
Cc1ccc(Cn2ccc(NC(=O)c3cc(-c4ccccc4)on3)n2)cc1	HCMV antiviral inconclusive, Pf growth 48h 9.3µM
CCN1CCN(CCCN(Cc2ccco2)C(=S)Nc2ccccc2Cl)CC1	Pf growth 96h 1.9µM
COCCCNC(=O)c1ccc(N(C)S(=O)(=O)c2ccc(OC)cc2)cc1	none
CC1C(=O)CCC2[C@]1(C)CCC1[C@]2(C)CC[C@@]2(C)C3CC(C)(C)CC[C@]3(C)CC[C@@]12C (some centres undefined)	none (no result: HCMV antiviral, Pf growth 48h, Sm TGR block, Pf growth 96h)
O=Nc1ccc2oc(=O)ccc2c1	none (no result: HCMV antiviral, Pf growth 48h, Sm TGR block, Pf growth 96h)
CC(=O)N/C(=C\c1ccccc1)C(=O)OCC(=O)Nc1ccc(C)c(S(=O)(=O)N(C)C)c1	none (no result: FBPA Giardia inh, Pf growth 48h, Sm TGR block, Pf growth 96h)
Cc1ccc(-c2nc3cnccn3c2Nc2c(C)cccc2C)o1	Sm TGR block 14.1µM (no result: Pf growth 48h)
